Hits are enriched below; roughly 4.5% of the tested compounds scored in any of these assays.
GDH-TPI inh: GDH-TPI coupling enzyme inhibitors, primary screen, artefact control for M. tuberculosis FBA inhibitor project, biochemical, absorbance, full deck. 1.2% of 360,000 active. AID 588335, 2011. inhibition, % at 4.8 µM. GDH-TPI coupled enzyme counterscreen, NADH absorbance; in the data active = inhibition above about 30%;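 note: 0% = DMSO wells and 100% = wells lacking the enzyme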
BJeLR viability: MLPCN primary cell-based screen for lethality selective to Ras in HRASV12 cells; inhibition, % (no concentration beside the values); AID 1554, 2009; BJeLR (HRASV12) viability, CellTiter-Glo ATP luminescence, 48 h; 0.17% of 300,000 active; in the data active = inhibition above about 50%
FBA Mtb inh: Mtb FBA enzyme inhibitors, primary screen, biochemical, fluorescence, strain H37Rv | Fructose-bisphosphate aldolase (Mycobacterium tuberculosis (strain ATCC 25618 / H37Rv)), … | purified M. tuberculosis FBA, fluorescence read-out | inhibition, % at 1 µM | 2.3% of 360,000 active; in the data active = inhibition above about 27%;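 note: 0% = vehicle and 100% = reference inhibitor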
Target sequence (P9WQA3 whole entry, looked up): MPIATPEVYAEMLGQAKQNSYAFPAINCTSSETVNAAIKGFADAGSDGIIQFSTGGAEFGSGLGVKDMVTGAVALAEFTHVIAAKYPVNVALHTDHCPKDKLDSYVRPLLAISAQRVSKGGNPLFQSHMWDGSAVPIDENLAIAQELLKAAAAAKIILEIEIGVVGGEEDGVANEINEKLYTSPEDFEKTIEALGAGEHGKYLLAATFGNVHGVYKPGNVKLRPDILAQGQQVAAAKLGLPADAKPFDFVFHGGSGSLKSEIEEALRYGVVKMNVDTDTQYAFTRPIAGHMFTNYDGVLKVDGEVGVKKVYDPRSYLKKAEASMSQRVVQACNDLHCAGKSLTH
PrP 5UTR inh: inhibition of PrP 5' UTR reporter expression; cell-based PrP 5' UTR mRNA reporter, plate reader; inhibition, % (no concentration beside the values); 0.35% of 340,000 active; in the data active = inhibition above about 52%; note: 0 = median of the neutral control wells
PfHsp40 rescue: rescue of yeast from PfHsp40 toxicity, primary screen, S. cerevisiae, ATP luminescence; S. cerevisiae expressing PfHsp40, growth rescue; growth rescue, % at 12.5 µM; 0.68% of 340,000 active; in the data active = growth rescue above about 28%, passing the limit was not always enough;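 note: yeast W303a lacking pdr1 and pdr3 grown in galactose medium; growth measured after three days at 30 °C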
PrPC surface inh: inhibitors of human cell surface prion protein PrPC, primary screen, cell-based, TR-FRET; Major prion protein (Homo sapiens), P04156; TR-FRET read-out; inhibition, % at 13.8 µM; 0.43% of 370,000 active; AID 720596, 2013; in the data active = inhibition above about 24%; note: 0% = median of the test wells and 100% = reference compound wells
The depositor's hits bear a star; . = not tested or not shown; + = active, no number.

SMILES | GDH-TPI inh | BJeLR viability | FBA Mtb inh | PrP 5UTR inh | PfHsp40 rescue | PrPC surface inh
CCOC(=O)N1CCN(C(=O)C[C@H]2C[C@@]3(C(=O)OC)C(=C[C@H](C(C)C)O[C@@H]3C3CC3)N(CCc3ccc(OC)c(OC)c3)C2=O)CC1 | . | . | . | . | . | -6.0
O=C(Nc1ccc(F)cc1F)C1CCN(c2nnc(-n3cccc3)s2)CC1 | . | . | . | . | . | 9.8
COc1cccc(Nc2nc(-c3cccs3)nc3ccccc23)c1 | 10.7 | -9.4 | 6.2 | -17.8 | 278.8* | 7.4
CCCn1c(-c2ccc[nH]c2=O)nc2cc(C)c(C)cc21 | 2.2 | 3.0 | 115.3* | -60.3 | 0.5 | 2.9
CCCCN1CCN(C(=O)C2CCCN(C(=O)c3ccc4c(c3)NC(=O)CS4)C2)CC1 (stereo unspecified) | . | . | . | . | . | 5.3
CCCn1nc(NC(=O)c2cccs2)c2cc3cc(OC)ccc3nc21 | 8.4 | -9.3 | 6.7 | -23.5 | 68.5* | -4.1
Cc1cc(C(=O)N/N=C/c2ccc([N+](=O)[O-])o2)c(C)o1 | 40.5* | 14.1 | 0.8 | -16.8 | 1.3 | -19.9
N#CCC[C@@H]1CC[C@]2(CCCN(C(=O)c3cccnc3)C2)O1 | . | . | . | . | . | 6.0
CCCCCOc1ccc(CSc2n[nH]c(C)n2)cc1 | -5.4 | 1.1 | 3.2 | -35.0 | 271.4* | 10.8
COC(=O)Cc1c(C)c2ccc(OCC(=O)N(C)C)cc2oc1=O | 20.4 | -2.3 | 138.5* | -20.7 | 0.4 | -6.1
O=C(Nc1ccncc1)C1COc2ccccc2O1 (stereo unspecified) | 2.0 | 6.5 | 2.7 | -23.6 | 0.4 | -0.7
CNC(=O)c1cc2c(=O)n3cc(C)ccc3nc2n(C(C)C)c1=N | 11.3 | 7.0 | + | -14.2 | -2.3 | -7.7
COc1ccc(/C=C/C(=O)Nc2ccccc2C(F)(F)F)cc1OC | 31.4* | -13.0 | 10.0 | 11.0 | 1.3 | 8.6
O=C(Oc1ccc2c3c(c(=O)oc2c1)CCCC3)c1ccco1 | -5.9 | -0.4 | 98.6* | 0.0 | 7.4 | 2.8
COCCCNC(=O)/C(C#N)=C/c1c(N2CCN(c3ccccc3)CC2)nc2c(C)cccn2c1=O | 9.0 | -2.5 | 10.5 | -12.4 | 0.3 | -1.3
O=C1C2C3C=CC(C4CC34)C2C(=O)N1/N=C/c1ccc(-c2ccc(Cl)cc2[N+](=O)[O-])o1 (stereo unspecified) | 36.6* | -1.3 | -1.0 | -20.0 | 0.9 | -8.6
CC/C(=N/NC(=O)c1ccccc1O)c1c(C)[nH]n(-c2ccccc2)c1=O | 31.0* | 3.6 | 0.4 | -12.6 | 399.0* | 4.4
CCn1c(SCC(=O)Nc2ccc(C)cc2)nc2nc3c(cc2c1=O)COC(C)(C)C3 | 30.6* | -14.2 | 0.9 | -0.7 | -0.8 | -4.9
CC(C)n1c(=O)c2ccccc2n1Cc1cn(Cc2cccnc2)nn1 | . | . | 153.5* | . | . | -0.4
CCn1nc(C)cc1-c1nnc(Sc2ncc([N+](=O)[O-])s2)n1C | 11.4 | 33.6 | -1.0 | -3.7 | 4.2 | -12.8
CCCCCc1c(-c2ccccc2OC)ncn1CCc1ccccc1OC | . | . | . | . | . | 12.5
CCC(=O)Nc1nc2ccc(NC(C)=O)cc2s1 | 0.9 | 4.8 | -4.1 | -26.8 | -1.9 | -3.1
CC(NC(=O)/C(C#N)=C/c1ccc(C(=O)O)cc1)c1ccccc1 (stereo unspecified) | 38.3* | 1.0 | -3.7 | 0.8 | -0.3 | 8.4
O=C(C=Cc1ccccc1)c1c[nH]c2ccccc2c1=O | 37.7* | . | -1.8 | -44.1 | -1.5 | 1.2
Cc1ccc(-c2cc(C(=O)N3CCOCC3)c3ccccc3n2)cc1 | 5.9 | -2.1 | 16.2 | -31.9 | 1.2 | -5.6
SMILES | GDH-TPI inh | BJeLR viability | FBA Mtb inh | PrP 5UTR inh | PfHsp40 rescue | PrPC surface inh
Fc1cccc(CNC(=S)OC2CCC23CCC(c2ccccc2)CC3)c1 (stereo unspecified) | . | . | . | . | . | -1.6
CC1=C2NC(N)=[N+](Cc3ccccc3)CC2n2c(=O)n(-c3ccccc3)c(=O)n2C1 (stereo unspecified) | . | . | . | . | . | -7.2
O=C1C=C(O)c2cccc3cccc1c23 | 31.3* | -1.7 | -2.0 | -9.4 | -0.6 | 10.6
CCOC(=O)C1(C)CCN1C(=O)c1ccc(C(F)(F)F)cc1 (stereo unspecified) | 8.2 | . | 0.4 | . | . | -3.8
COc1cc(C(=O)Nc2cccc(-c3cn4cccnc4n3)c2)cc(OC)c1OC | 7.9 | -5.1 | + | 42.6 | -0.1 | -15.0
COc1ccc(-c2cc(-c3ccccc3O)[nH]n2)cc1 | 2.5 | -7.0 | 2.6 | -70.8 | 22.5 | 0.3
